Assay results taken from the supplement of paper PMC12645437, “Orthogonal IMiD-Degron Pairs Induce Selective Protein Degradation in Cells” (ACS Chemical Biology, 2025).
In all, about 8,300 sequences were measured (“log2 fold change of degron read counts, EGFP-low vs EGFP+ sorted cells (limma voom), compound-induced degradation”: median about -1.1, highest 2% from about 3.2 on). What follows is part of a selection rich in the highest values, with near analogues and random picks from the rest.

T1: CRBN, Q96SW2
T1 chain: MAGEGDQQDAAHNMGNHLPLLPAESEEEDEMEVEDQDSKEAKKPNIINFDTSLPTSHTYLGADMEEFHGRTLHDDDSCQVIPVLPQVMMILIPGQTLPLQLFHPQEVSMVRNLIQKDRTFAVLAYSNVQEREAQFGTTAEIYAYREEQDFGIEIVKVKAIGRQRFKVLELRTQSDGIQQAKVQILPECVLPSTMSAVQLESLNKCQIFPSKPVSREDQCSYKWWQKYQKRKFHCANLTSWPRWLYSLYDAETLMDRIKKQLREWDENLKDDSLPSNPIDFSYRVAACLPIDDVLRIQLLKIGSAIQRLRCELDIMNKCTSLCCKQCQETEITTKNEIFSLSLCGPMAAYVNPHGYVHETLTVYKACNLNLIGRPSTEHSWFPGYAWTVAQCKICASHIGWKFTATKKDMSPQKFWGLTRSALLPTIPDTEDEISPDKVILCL


Target: T1, CRBN, Q96SW2
Assay: log2 fold change of degron read counts, EGFP-low vs EGFP+ sorted cells (limma voom), compound-induced degradation; higher = more compound-induced degradation of the degron-EGFP fusion; degrons are variants of IKZF1/3 zinc finger 2; compound dose not given here
Conditions: Jurkat, 18 h
Method: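 Pooled library of 8380 IKZF3 ZF2 degron mutants (positions 146-167 varied within the IKZF3 130-189 degron; only the varied core is printed, flanks not printed) fused to EGFP with IRES-mCherry, lentivirally expressed in Jurkat cells. mCherry+ cells were treated with one IMiD compound for 18 h (dose not stated) and FACS-sorted into EGFP-low and EGFP+ populations. Degron sequences were counted by NGS, and log2FC (EGFP-low vs EGFP+) was estimated by limma voom over 3 biological replicates.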

[1] = compound: compound 19 (5-tert-butyl-thalidomide)
[2] = compound: compound 22 (5-morpholino-thalidomide)
[3] = compound: compound 33 (diphenyl IMiD analogue)
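Also: pooled lentiviral library of zinc finger degron-EGFP fusions in mCherry-positive Jurkat cells, FACS-sorted after compound exposure, with degron abundance counted by next-generation sequencing.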

| Sequence | log2 fold change of degron read counts [1] | log2 fold change of degron read counts [2] | log2 fold change of degron read counts [3] | log2 fold change of degron read counts (compound: thalidomide) |
| --- | --- | --- | --- | --- |
| FMCEQCGAYFTQKGNLLRHIKL [46F_47M_49E_50Q_52G_53A_54Y_55F_67L_, Q9UKT9] | -2.39 | -2.36 | -0.295 | -2.25 |
| LTCEICGFICTQKGNLLRHIKL [46L_47T_49E_50I_52G_53F_54I_55C_67L_, Q9UKT9] | -0.462 | -0.661 | 0.241 | 1.1 |
| FKCDVCGAPFTQKGNLLRHIKL [46F_47K_49D_50V_52G_53A_54P_55F_67L_, Q9UKT9] | -0.146 | -0.607 | -2.1 | 0.295 |
| FFCDVCGARFTQKGNLLRHIKL [46F_47F_49D_50V_52G_53A_54R_55F_67L_, Q9UKT9] | 3.5 | 3.15 | 0.549 | -0.102 |
| FHCDVCGARFTQKGNLLRHIKL [46F_47H_49D_50V_52G_53A_54R_55F_67L_, Q9UKT9] | 0.448 | 0.585 | -1.42 | -1.6 |
| FYCDVCGARFTQKGNLLRHIKL [46F_47Y_49D_50V_52G_53A_54R_55F_67L_, Q9UKT9] | 3.21 | 3.28 | 0.5 | -0.569 |
| FMCDVCGARFTQKGNLLRHIKL [46F_47M_49D_50V_52G_53A_54R_55F_67L_, Q9UKT9] | -1.48 | -1.88 | 0.0127 | -0.773 |
| FGCDVCGARFTQKGNLLRHIKL [46F_47G_49D_50V_52G_53A_54R_55F_67L_, Q9UKT9] | 1.49 | -0.377 | -1.65 | -0.568 |
| FLCDVCGARFTQKGNLLRHIKL [46F_47L_49D_50V_52G_53A_54R_55F_67L_, Q9UKT9] | -1.59 | -2.29 | -1.43 | -0.242 |
| FVCDVCGARFTQKGNLLRHIKL [46F_47V_49D_50V_52G_53A_54R_55F_67L_, Q9UKT9] | -0.856 | 0.623 | -0.882 | 0.963 |
| FDCDVCGARFTQKGNLLRHIKL [46F_47D_49D_50V_52G_53A_54R_55F_67L_, Q9UKT9] | 0.864 | -0.479 | -1.77 | -0.643 |
| FWCDVCGARFTQKGNLLRHIKL [46F_47W_49D_50V_52G_53A_54R_55F_67L_, Q9UKT9] | 2.89 | 3.6 | 0.211 | 0.033 |
| FCCDQCGAVFTQKGNLLRHIKL [46F_47C_49D_50Q_52G_53A_54V_55F_67L_, Q9UKT9] | -2.49 | -1.9 | -0.705 | -2.14 |
| FECDVCGAHFTQKGNLLRHIKL [46F_47E_49D_50V_52G_53A_54H_55F_67L_, Q9UKT9] | -2.74 | -4.09 | -1.55 | -1.76 |
| FECPQCGAPFTQKGNLLRHIKL [46F_47E_49P_50Q_52G_53A_54P_55F_67L_, Q9UKT9] | -2.11 | -2.37 | -1.67 | -1.19 |
| FMCNQCGAKFTQKGNLLRHIKL [46F_47M_49N_50Q_52G_53A_54K_55F_67L_, Q9UKT9] | -2.87 | -2.47 | -2.42 | -2.11 |
| LECEICGFGCTQKGNLLRHIKL [46L_47E_49E_50I_52G_53F_54G_55C_67L_, Q9UKT9] | -0.956 | -2.31 | -1.15 | -0.202 |

| Sequence | log2 fold change of degron read counts [1] | log2 fold change of degron read counts [2] | log2 fold change of degron read counts [3] | log2 fold change of degron read counts (compound: thalidomide) |
| --- | --- | --- | --- | --- |
| FMCDVCGAQFTQKGNLLRHIKL [46F_47M_49D_50V_52G_53A_54Q_55F_67L_, Q9UKT9] | -1.67 | -1.16 | 1.5 | -0.932 |
| FHCNICGACFTQKGNLLRHIKL [46F_47H_49N_50I_52G_53A_54C_55F_67L_, Q9UKT9] | 1.16 | 1.39 | 0.659 | -0.53 |
| FGCNQCGHWFTQKGNLLRHIKL [46F_47G_49N_50Q_52G_53H_54W_55F_67L_, Q9UKT9] | -0.98 | -1.42 | -1.2 | -0.959 |
| FNCPQCGAGFTQKGNLLRHIKL [46F_47N_49P_50Q_52G_53A_54G_55F_67L_, Q9UKT9] | -0.184 | -2.36 | -1.35 | -2.07 |
| FECEICGACFTQKGNLLRHIKL [46F_47E_49E_50I_52G_53A_54C_55F_67L_, Q9UKT9] | 0.505 | -1.14 | 1.9 | 2.35 |
| FSCEICGACFTQKGNLLRHIKL [46F_47S_49E_50I_52G_53A_54C_55F_67L_, Q9UKT9] | 3.31 | 2.47 | 2.56 | 1.4 |
| FDCEICGACFTQKGNLLRHIKL [46F_47D_49E_50I_52G_53A_54C_55F_67L_, Q9UKT9] | 1.52 | -0.309 | 0.629 | 0.633 |
| FCCEICGACFTQKGNLLRHIKL [46F_47C_49E_50I_52G_53A_54C_55F_67L_, Q9UKT9] | 2.78 | 2.06 | 2.71 | 2.24 |
| FQCEICGACFTQKGNLLRHIKL [46F_47Q_49E_50I_52G_53A_54C_55F_67L_, Q9UKT9] | 1.23 | 3.08 | 2.71 | 3.48 |
| FKCEICGACFTQKGNLLRHIKL [46F_47K_49E_50I_52G_53A_54C_55F_67L_, Q9UKT9] | -0.172 | -3.02 | -3.63 | -0.785 |
| FVCEICGACFTQKGNLLRHIKL [46F_47V_49E_50I_52G_53A_54C_55F_67L_, Q9UKT9] | 0.542 | 1.78 | 2.28 | 2.75 |
| FMCEICGACFTQKGNLLRHIKL [46F_47M_49E_50I_52G_53A_54C_55F_67L_, Q9UKT9] | 0.319 | 0.12 | 2.53 | 1.09 |
| FTCEICGACFTQKGNLLRHIKL [46F_47T_49E_50I_52G_53A_54C_55F_67L_, Q9UKT9] | 1.77 | 2.36 | 2.49 | 2.86 |
| FYCEICGACFTQKGNLLRHIKL [46F_47Y_49E_50I_52G_53A_54C_55F_67L_, Q9UKT9] | 3.73 | 3.6 | 2.92 | 1.43 |
| FGCEICGACFTQKGNLLRHIKL [46F_47G_49E_50I_52G_53A_54C_55F_67L_, Q9UKT9] | 3.4 | 2.93 | 2.06 | 1.14 |
| FRCEICGACFTQKGNLLRHIKL [46F_47R_49E_50I_52G_53A_54C_55F_67L_, Q9UKT9] | 0.0911 | -0.251 | 1.83 | 1.53 |
